Potency and affinity values are given separately. Unmarked numbers belong to inactive results.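 Rule for the calls: active = fitted half-maximal concentration for loss of cell signal no higher than twice the top valid tested concentration; inconclusive = flat curve at 30 to 70% inhibition, or poor fit; inactive = flat within 30%, signal rise, or potency above limit.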
Assay: MDA-MB-231 cell growth inhibition, dose response, cytotoxicity control for RAD54 inhibitor project, CellTiter-Glo luminescence, cherry-pick (AID 651692);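 note: 0% = median of sample compound wells and -100% = staurosporine control wells; more negative values mean stronger loss of viable cell signal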
Conditions: MDA-MB-231 viability, 24 h; series mostly up to 26 µM; activity change, negative = growth inhibition: at the top concentration

Point of comparison: `CN(C)CCCNc1nc2cc(-c3ccccc3)sc2c(=O)n1C`, “activity change, negative = growth inhibition” value -7.78%. Against it:
- CCN(CC)CCNC(=O)c1cc2cc3ccc(OC)cc3nc2o1 — higher, 4.55%
- Cc1[nH]ccc2cc3nc4ccccc4c3cc12 — lower, -23.1%
- COc1ccc(Nc2c3ccccc3nc3ccccc23)cc1 — lower, -8.98%
- CCOC(=O)c1cnc2c(C)cc(Cl)cc2c1NCCCN1CCOCC1 — higher, 13%
- O=C(Nc1ccccc1)c1cc(S(=O)(=O)N2CCOCC2)cs1 — higher, 11.1%
- OCCCNc1c2ccccc2nc2ccccc12 — higher, 1.17%
- Cc1nc2oc3c(=O)[nH]cnc3c2c2c1COC(C)(C)C2 — higher, 10.6%
- COc1ccc2nc(C)cc(Nc3ccc(N4CCOCC4)cc3)c2c1 — higher, 0.195%
- COc1ccc(CCNc2c3ccccc3nc3ccccc23)cc1OC — higher, -1.11%
- COc1ccc(CCn2c(=N)c(C(=O)NCC3CCCO3)cc3c(=O)n4cccc(C)c4nc32)cc1OC (stereo not given) — lower, -13.4%
- Cc1cc(C)c2nc(C)cc(Nc3ccc(C(=O)NCCO)cc3)c2c1 — higher, -0.096%
- CN(C)C(CNC(=O)CCCN1C(=O)c2cccc3cccc(c23)C1=O)c1ccccc1 (stereo not given) — higher, 13.8%
- COc1ccccc1C(=O)C(O)c1ccccc1OC (stereo not given) — higher, 2.24%
- CCN(CC)Cc1cc(Nc2ccnc3cc(Cl)ccc23)ccc1O — higher, -5.39%
- CCOCCCNC(=S)Nc1ccc2nc(N3CCCC3)cc(C)c2c1 — higher, -4.85%
- CC(=O)Nc1cc(-c2cccc(C(=O)NCCN(C)C)c2)cn2c(-c3ccccc3)cnc12 — higher, -4.39%
- CCOc1ccc2[nH]c3c(NCCN(C)C)ncnc3c2c1 — higher, -4.38%
- CC1CCCCC1NC(=O)C1Cc2ccccc2CN1S(C)(=O)=O (stereo not given) — higher, 1.52%
- OC1CCCN(Cc2c3ccccc3cc3ccccc23)C1 (stereo not given) — higher, 7.86%
- CC1CCCN(CCCNC(=O)c2cc3c(Cl)nc4ccccc4c3s2)C1 (stereo not given) — lower, -16.3%
- CCCN(CCC)CCCNC(=S)Nc1ccc2nc(N3CCN(C)CC3)cc(C)c2c1 — higher, 0.795%
- COc1cc2nc(N(C)C)nc(N)c2cc1OC — higher, 0.925%
- CCOc1cc2nc(-c3ccc(OC)c(OC)c3)nc(NCCCN3CCOCC3)c2cc1OC — higher, 1.98%
- CCOCCCn1c(=N)c(C(=O)NCCN2CCOCC2)cc2c(=O)n3cccc(C)c3nc21 — higher, 1.54%
- O=C(CN1CCCC1)Nc1ccc(-c2nc3cc(NC(=O)CN4CCCC4)ccc3o2)cc1 — higher, -7.28%
- COc1ccc(C(=O)CN2CCN(CCN3C(=O)c4cccc5cccc(c45)C3=O)CC2)cc1 — higher, 2.15%
- CN(C)CCNC(=O)c1cccc(-c2cnc3c(NC=O)cc(-c4ccc(S(C)(=O)=O)cc4)cn23)c1 — higher, 5.28%
- CN(C)CCOc1nc(-c2ccccc2)nc2c1oc1ccccc12 — lower, -10.9%
- Cc1c(OCC(=O)NC2CC(C)(C)NC(C)(C)C2)ccc2c1oc(=O)c1ccccc12 — higher, 0.065%
- COc1ccc(Nc2c3c(nc4ccc(C)cc24)CCC3)cc1 — higher, -6.18%
- CN(C)CCCNc1nc2cc(-c3ccc4c(ccn4C)c3)sc2c(=O)n1C — higher, -4.29%
- CN(C)CCCNc1nc2cc(-c3ccc(C(=O)N4CCN(C)CC4)cc3)sc2c(=O)n1C — higher, 4.25%
- Cc1ccc(-c2nc(NCCCN(C)C)c3ccccc3n2)cc1 — higher, -6.8%
- OCCN1CCN(c2nc(-c3ccccc3O)nc3ccccc23)CC1 — higher, 1.16%
- Cc1ccc(S(=O)(=O)N2CCOCC2)c(C)c1NS(C)(=O)=O — higher, 1.27%
- CCN(CC)CCn1c2ccc(Cl)cc2c2nc(C)sc21 — higher, 3.44%
- COc1cc(OC)c2nc(C)c3c(c2c1)N(c1ccc(O)cc1)CC3 — higher, 6.2%
- COc1ccc(Nc2nc(NCC3CCCO3)c3ccccc3n2)c(OC)c1 (stereo not given) — higher, 6.96%
- Cc1cc(N2CCN(C)CC2)nc2ccc(NC(=S)NCCN3CCc4ccccc4C3)cc12 — higher, -6.89%

— PubChem BioAssay AID651692 (Broad Institute, 2012)
